Assay results reported in PubChem BioAssay (EPA / NIEHS).
Values joined by “and” are separate entries in the source; they are usually repeats but may differ in a detail not shown here. Identical values can stand only once. Active and inactive are the calls of the source. The calls were made as follows: active = hit-call score of the fitted dose curve at least 0.9, where 1 is the maximum; inactive = score below 0.9.

These compounds were tested on Interleukin-1 alpha (IL1a), IL1A (gene 3552) (assay: BSK_BE3C_IL1a: BioMAP Diversity Plus: BE3C Assay for Interleukin-1 alpha (IL1a) Biomarker Activity (AID 2283016)). Conditions: primary human bronchial epithelial cells; actives raise or lower the signal.
Experimental: BSK_BE3C is a cell-based, multiplexed-readout assay that uses bronchial epithelial cell, a human lung primary cell, with measurements taken at 24 hours after chemical dosing in a 96-well plate.BSK_BE3C_IL1a is an assay component measured in the BSK_BE3C assay. It measures IL-1a antibody related to regulation of gene expression using ELISA technology.Data from the assay component BSK_BE3C_IL1a was analyzed into 1 assay endpoint. This assay endpoint, BSK_BE3C_IL1a, was analyzed with bidirectional fitting relative to DMSO as the negative control and baseline of activity. Using a type of binding reporter, gain or loss-of-signal activity can be used to understand changes in the signaling as they relate to the gene IL1A. Furthermore, this assay endpoint can be referred to as a primary readout, because this assay has produced multiple assay endpoints where this one serves a signaling function. To generalize the intended target to other relatable targets, this assay endpoint is annotated to the cytokine intended target family, where the subfamily is interleukins.
The levels of cell surface (or secreted, indicated by the prefix "s") biomarker endpoints were measured by ELISA. Overt cytotoxicity to cells in confluent adherent cultures (all systems other than the BT system) was assessed by measuring total protein levels using sulforhodamine B (SRB) staining in parallel cultures at the time of biomarker measurements, indicated as SRB endpoints. For proliferation assays for adherent cell types, individual cell types are cultured at sub-confluence and relative cell numbers quantified by SRB staining at time points optimized for each system (48 h: 3C and CASM3C systems; 72 h: BT and HDF3CGF systems; 96 h: SAg system). SRB was performed by staining cells with 0.1% SRB after fixation with 10% TCA and reading wells at 560 nm.Viability and proliferation of PBMC (T cells) was quantified by Alamar Blue reduction for the SAg and BT systems. For PBMC viability (referred to as PBMC Cytotoxicity within the assay endpoint names), cells were plated (75,000/well in a 96-well plate) and then chemical samples added for 1 h before addition of activators, SEB and TSST-1 (20 ng/mL final concentration each). Cells were incubated for 90 h. Then, Alamar Blue (20 uL/well) (Invitrogen, Cat DAL1100) was added for 6 h, and the plates were read with a fluorescence microplate reader at 546/580 nm (excitation/emission). For PBMC proliferation, cells were plated and activated as above but incubated for only 16 h prior to addition of Alamar Blue. Plates were read after 6 h.

`O=C1OC2(c3ccc(O)cc3Oc3cc(O)ccc32)c2ccccc21` was tested. Which outcome did it give?
The outcome was “inactive”.

`O=S1(=O)CC(Cl)(Cl)C(Cl)(Cl)C1` was tested. Which AC50 did it give?
The AC50 was 1.33 µM (active).

For `CCC(=O)OCC=Cc1ccccc1`, which outcome is on record?
Its outcome is “inactive”.

For `CCOC(=O)CCCCCCCCC(=O)OCC`, which outcome is on record?
The outcome was “inactive”.

For `CC(=O)CCC=C(C)CCC=C(C)C`, which outcome is on record?
The outcome was “inactive”.

With `Nc1ccc(N)c([N+](=O)[O-])c1` as the compound, how does the outcome read?
The outcome was “inactive”.

How did the AC50 turn out when `CCCCCCCC1CCCC1=O` (stereo not given) was run?
Its AC50 is 34.1 µM (active).

How did the AC50 turn out when `c1ccc(Sc2ccccc2)cc1` was run?
The AC50 was 33.2 µM (active).

Which outcome does the source give for `CC(C)(C)c1cccc(O)c1` here?
The outcome was “inactive”.

`NC(=O)c1c(Cl)cccc1Cl` was tested. Which outcome did it give?
Its outcome is “inactive”.

`O=S(=O)(O)C(F)(F)C(F)(F)OC(F)(F)C(F)(F)F` was tested. Which outcome did it give?
Its outcome is “inactive”.

How did the outcome turn out when `CC(C)CCCC(C)(C)O` was run?
The outcome was “inactive”.

With `CCCCCCCCCCCCS` as the compound, how does the outcome read?
Its outcome is “inactive”.

How did the outcome turn out when `CC(C)(CO)CO` was run?
The outcome was “inactive”.

How did the outcome turn out when `OCCN1CCOCC1` was run?
Its outcome is “inactive”.

`c1ccc2c(c1)-c1ccc3ccc4cccc5cc-2c1c3c45` was tested. Which outcome did it give?
Its outcome is “inactive”.

For `CCn1cc(C(=O)O)c(=O)c2ccc(C)nc21`, which outcome is on record?
Its outcome is “inactive”.

`CC(C)Cc1ccc(C(C)C(=O)O)cc1` (stereo not given) was tested. Which outcome did it give?
The outcome was “inactive”.

For `O=C(O)C(F)(F)C(F)(F)C(F)(F)C(F)(F)C(F)(F)C(F)(F)C(F)(F)C(F)F`, which outcome is on record?
The outcome was “inactive”.

Which outcome does the source give for `CCCCN(CCO)CCO` here?
Its outcome is “inactive”.

Which outcome does the source give for `OCC(F)(OC(F)(F)C(F)(OC(F)(F)C(F)(F)C(F)(F)F)C(F)(F)F)C(F)(F)F` (stereo not given) here?
The outcome was “inactive”.

For `C=C(C)C(N)=O`, which outcome is on record?
The outcome was “inactive”.

With `CC(=O)OCC=C(C)CCC=C(C)CCC=C(C)C` as the compound, how does the outcome read?
The outcome was “inactive”.

With `CC=CC(=O)C1=C(C)C=CCC1(C)C` as the compound, how does the outcome read?
Its outcome is “inactive”.

With `C=C(F)C(=O)OC(C(F)(F)F)C(F)(F)F` as the compound, how does the outcome read?
The outcome was “inactive”.

`COc1ccccc1NC(=O)CC(C)=O` was tested. Which outcome did it give?
The outcome was “inactive”.

With `C=C1CC/C=C(\C)CC[C@@H]2[C@@H]1CC2(C)C` as the compound, how does the outcome read?
The outcome was “inactive”.

For `COC(=O)c1ccc(C(=O)OC)cc1`, which outcome is on record?
The outcome was “inactive”.

For `CC/C(=C(\c1ccccc1)c1ccc(OCCN(C)C)cc1)c1ccccc1`, which AC50 is on record?
The AC50 was 13.2 µM (active) and 8.83 µM (active).

How did the AC50 turn out when `C=CC(=O)OCC(CO)(COC(=O)C=C)COC(=O)C=C` was run?
Its AC50 is 0.898 µM (active).

For `CC1(C)[C@H](C=C(Cl)Cl)[C@H]1C(=O)OCc1cccc(Oc2ccccc2)c1`, which outcome is on record?
Its outcome is “inactive”.

With `O=C(O)C(F)(F)OC(F)(F)C(F)(F)OC(F)(F)C(F)(F)C(F)(F)C(F)(F)F` as the compound, how does the AC50 read?
The AC50 was 50.4 µM (active) and 55.2 µM (active).

With `C=C(C)C(=O)OCCC(F)(F)C(F)(F)C(F)(F)C(F)(F)C(F)(F)C(F)(F)C(F)(F)C(F)(F)F` as the compound, how does the outcome read?
Its outcome is “inactive”.

`CCCCOCCOCCO` was tested. Which outcome did it give?
The outcome was “inactive”.

How did the outcome turn out when `CC(=O)c1ccc(C)cc1` was run?
Its outcome is “inactive”.

How did the outcome turn out when `CCOC(=O)C=Cc1ccccc1` was run?
The outcome was “inactive”.

`c1ccc(OCCOc2ccccc2)cc1` was tested. Which outcome did it give?
The outcome was “inactive”.

`C#C[C@]1(O)CC[C@H]2[C@@H]3CCc4cc(O)ccc4[C@H]3CC[C@@]21C` was tested. Which outcome did it give?
The outcome was “inactive”.

`CC(=O)OC(C)(C)C1CC=C(C)CC1` (stereo not given) was tested. Which outcome did it give?
Its outcome is “inactive”.

Which AC50 does the source give for `O=C(c1ccc(OCCN2CCCCC2)cc1)c1c(-c2ccc(O)cc2)sc2cc(O)ccc12` here?
The AC50 was 31.2 µM (active).
